{"source": "PubChem BioAssay AID2253", "about": "(Southern Research Specialized Biocontainment Screening …, 2010)", "note": "About 1,300 (59%) of roughly 2,200 compounds were called active. The rule behind the calls is not given here. So high a share suggests a set chosen from earlier hits. Only a sample is shown. Results with a measured potency or affinity are listed apart."}
{"experiment": "human monocytic cell viability reduction – S. typhimurium screen hits, cytotoxicity control for Salmonella PhoP regulon inhibitors, dose response (AID 2253)", "conditions": "THP-1 viability, CellTiter-Glo luminescence, 72 h; series mostly up to 50 µM"}
{"smiles": "O=C1c2ccccc2C(=O)N1Cc1nc(-c2ccccn2)no1", "outcome": "inactive"}
{"smiles": "O=C1c2ccccc2C(=O)N1CCCc1nc(-c2ccccn2)no1", "outcome": "inactive"}
{"smiles": "CCOc1cc(CNn2cnnc2)ccc1OCC(=O)NC1CCCCC1", "outcome": "inactive"}
{"smiles": "O=C(COC(=O)/C=C/c1ccco1)Nc1cccc([N+](=O)[O-])c1", "outcome": "inactive"}
{"smiles": "Cc1ccccc1OCC(=O)N/N=C/c1ccco1", "outcome": "inactive"}
{"smiles": "CCOC(=O)/C=C1\\SCC(=O)N1CC(=O)NC1CCCCC1", "outcome": "inactive"}
{"smiles": "CCn1c(Cc2ccccc2)nnc1SCC(=O)Nc1ccc(S(N)(=O)=O)cc1", "outcome": "inactive"}
{"smiles": "Cc1cc(C)c(NC(=O)COc2ccccc2C(=O)Nc2ccc3c(c2)oc2ccccc23)c(C)c1", "outcome": "inactive"}
{"smiles": "N/C(=N\\OC(=O)COc1ccc(Cl)cc1)c1cccnc1", "outcome": "inactive"}
{"smiles": "c1ccc(CCNc2nc3ccccc3s2)cc1", "outcome": "inactive"}
{"smiles": "COc1ccc(/C=C/C(=O)NCCc2nc3ccccc3[nH]2)cc1", "outcome": "inactive"}
{"smiles": "Cc1ccc(C(=O)Oc2ccc(C(=O)COC(=O)c3cnccn3)cc2)cc1", "outcome": "inactive"}
{"smiles": "Nc1nnc(SCc2ccc(F)cc2Cl)s1", "outcome": "inactive"}
{"smiles": "O=C(CSc1nnc(-c2cccnc2)o1)OC1CCCCC1", "outcome": "inactive"}
{"smiles": "C/C(=N/NC(=O)Cc1cccn1C)c1ccccc1", "outcome": "inactive"}
{"smiles": "Cc1oc(CC(C)C)c(CN)c1C(=O)O", "outcome": "inactive"}
{"smiles": "Cn1c(-c2ccc(N)cc2)nc2ccccc21", "outcome": "inactive"}
{"smiles": "CCCn1c(N)nc2ccccc21", "outcome": "inactive"}
{"smiles": "CCOc1ccccc1Nc1nc2ccccc2n2cnnc12", "outcome": "inactive"}
{"smiles": "CCCNC(=O)CN(C1CCCCC1)S(C)(=O)=O", "outcome": "inactive"}
{"smiles": "COc1cc([N+](=O)[O-])ccc1NC(=O)CN(C)C", "outcome": "inactive"}
{"smiles": "O=C(CSc1n[nH]c(=O)[nH]c1=O)N/N=C/c1ccccc1", "outcome": "inactive"}
{"smiles": "CC1CCc2cc(F)cc3c(=O)c(C(=O)O)cn1c23", "note": "(stereo not given)", "outcome": "inactive"}
{"smiles": "CCN1C(=O)N/C(=C/c2ccc(Sc3ccc(C)cc3)o2)C1=O", "outcome": "inactive"}
{"smiles": "O=C(Nc1cccnc1)c1cc(F)cc(F)c1", "outcome": "inactive"}
{"smiles": "COc1nsnc1NS(=O)(=O)c1ccc(NC(=S)NC(=O)c2cccnc2)cc1", "outcome": "inactive"}
{"smiles": "COc1nccnc1NS(=O)(=O)c1ccc(NC(=S)NC(=O)c2cccnc2)cc1", "outcome": "inactive"}
{"smiles": "COC(=O)Cc1ccc(NC(=S)N2CCN(c3ccc(F)cc3)CC2)cc1", "outcome": "inactive"}
{"smiles": "Cc1cccc(C(=O)NC(=S)Nc2ccc(N3CCOCC3)cc2)c1", "outcome": "inactive"}
{"smiles": "O=C(Nc1ccccc1)Oc1ccc[nH]c1=O", "outcome": "inactive"}
{"smiles": "CCCOc1ccc(C(=O)N2CCCC2C(=O)O)cc1", "note": "(stereo not given)", "outcome": "inactive"}
{"smiles": "CC(C)Nc1cc(C(F)(F)F)nc(-c2ccccn2)n1", "outcome": "inactive"}
{"smiles": "O=C(Nc1ccccn1)NC1CCCCC1", "outcome": "inactive"}
{"smiles": "COc1ccccc1NCCC(=O)OCC(=O)NC1CCCCCC1", "outcome": "inactive"}
{"smiles": "O=C(Nc1ccsc1C(=O)NC1CCCCC1)c1ccccc1", "outcome": "inactive"}
